Sampled rows, rich in hits. Any-hit rate of the full collection: about 12%.
Lmaj promast = inhibitors of Leishmania major promastigote growth; Leishmania major promastigotes, resazurin fluorescence viability; inhibition, % at 10 µM; hit rate 9% among 200,000; AID 1063; in the data active = inhibition above about 50%;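 also: promastigotes grown with compound for 44 hours at 28 °C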
Insulin prom inh = TRM-6 insulin promoter activity inhibition; TRM-6 cells (human fetal islet line), insulin promoter-eGFP reporter, imaging; reporter expression induced with tamoxifen; inhibition, % at 2 µM; hit rate 0.9% among 130,000; AID 1273;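 active = inhibition above the mean plus 3 SD, with well images judged a real hit on visual review, cut at about 60% in these data, passing the limit was not always enough; inconclusive = inhibition over the cutoff but images rejected on review; inactive = inhibition not above the cutoff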
WT yeast gro inh = growth inhibition of WT yeast, mitochondrial fusion screen; mitochondrial fusion phenotypic screen, WT strain; hit rate 2.1% among 190,000; AID 1362; inhibition, % at 10 µM; in the data active = inhibition above about 58%; tested in S. cerevisiae
Cl transport mod = modulates chloride dependent transport by human KCC2; Q9H2X9; KCC2 cells, thallium flux FluoZin-2 fluorescence; B-score of Tl+ flux slope (higher = more flux/activation; lower = inhibition) at 10 µM; hit rate 2.2% among 190,000;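 active = thallium flux slope and its plate-corrected score both differing from the plate sample mean at a set confidence after two filtering rounds, in either direction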;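 also: slope of fluorescence scaled to starting intensity during 10 to 20 s after thallium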
Insulin prom up = MIN6 insulin promoter up-regulation; MIN6 insulin promoter-GFP reporter, high-content imaging; active compounds read high; z-score at 5 µM; hit rate 0.3% among 190,000;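 active = z-score above 3 at 5 µM with at least 500 cells counted in the well; inconclusive = wells under 500 cells, flagged as cytotoxic or low count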
ROMK mod = modulates human ROMK potassium channel activity. AID 1918. P48048. hit rate 2% among 130,000. B-score at 10 µM. Tet-inducible ROMK, thallium flux fluorescence; actives lie on both sides;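 active = signal ratio slope over the read window, or its plate-corrected B-score, at least 3 SD from the plate mean, either direction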;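 also: B-score of the F/F0 ratio slope over 7 to 12 s after thallium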
Target sequence (P48048 whole entry, looked up): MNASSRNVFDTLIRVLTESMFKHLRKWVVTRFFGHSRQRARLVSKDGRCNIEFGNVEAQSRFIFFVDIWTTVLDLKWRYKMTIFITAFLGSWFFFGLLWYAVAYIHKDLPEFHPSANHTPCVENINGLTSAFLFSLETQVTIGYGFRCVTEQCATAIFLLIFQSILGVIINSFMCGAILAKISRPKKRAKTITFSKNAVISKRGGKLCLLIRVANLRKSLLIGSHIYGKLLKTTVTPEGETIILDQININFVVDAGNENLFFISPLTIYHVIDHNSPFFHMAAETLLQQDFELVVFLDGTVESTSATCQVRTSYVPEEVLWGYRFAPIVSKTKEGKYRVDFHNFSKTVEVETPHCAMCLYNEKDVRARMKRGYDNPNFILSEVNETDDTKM
Of the large screens only hits and unclear results are named; the others gave an inactive call.

CCn1cc(C(=O)O)c(=O)c2cnc(N3CCN(C(=S)NC(=O)c4ccccc4)CC3)nc21	none (no result: Lmaj promast, Insulin prom inh, WT yeast gro inh, Insulin prom up, ROMK mod)
O=C1CC(SC(=Nc2ccccc2)Nc2ccccc2)C(=O)N1c1cccc(Cl)c1 (stereo not given)	Lmaj promast 61 (no result: Cl transport mod, ROMK mod)
O=C1N=C(N2CCN(c3ccccc3)CC2)S/C1=C\c1cn[nH]c1-c1ccccc1	Lmaj promast 52
CCCn1c(NCc2ccc3c(c2)OCO3)nc2ccccc21	Lmaj promast 82
O=C(COC(=O)c1cccc(NS(=O)(=O)c2ccc(F)c(F)c2)c1)NC(=O)NC1CCCCC1	Lmaj promast 82
CSCCC(NC(=O)c1ccc([N+](=O)[O-])cc1Cl)C(=O)OCC(=O)NC1CCCC(C)C1C (stereo not given)	Lmaj promast 60
COc1ccc(N(CC(=O)Nc2cc(OC)ccc2OC)S(=O)(=O)c2c(C)nn(C)c2C)cc1	Lmaj promast 100 (no result: Insulin prom inh, ROMK mod)
O=c1c(Cl)c(Cl)cnn1Cc1nnc(-c2ccc(Cl)cc2)o1	Lmaj promast 100, Insulin prom up inconclusive
c1ccc(-c2nc(-c3ccccn3)no2)cc1	Insulin prom inh inconclusive (no result: Insulin prom up)
O=C1CC(Sc2nnnn2-c2ccccc2)C(=O)N1c1cccc(Cl)c1 (stereo not given)	Lmaj promast 71 (no result: Cl transport mod, ROMK mod)
C=CCn1c(SCc2nc3ccccc3[nH]2)nnc1-c1ccc(OC)cc1	none (no result: ROMK mod)
COc1ccc2cc(C(C)=O)c(=O)oc2c1	none
COC(=O)c1ccc(-n2cc(-c3ccc(OC)cc3)[nH]c2=S)cc1	Cl transport mod 8.83
Cc1cccc(N2CCN(C(=O)c3cc(S(=O)(=O)N(C)C)ccc3N3CCCC3)CC2)c1C	Lmaj promast 54
C=C(C)CNC(=S)N/N=C/c1ccco1	none (no result: Lmaj promast, Insulin prom inh, WT yeast gro inh, ROMK mod)
OCC1(CCCc2ccccc2)CCN(Cc2ccc(F)cc2)CC1	Lmaj promast 91 (no result: Insulin prom inh, Insulin prom up)
COc1cc(C)c(NC(=S)Nc2cccc(Cl)c2)cc1OC	none
Cc1ccc(-c2c[n+](CC(=O)N3c4ccccc4Sc4ccccc43)c3n2CCC3)cc1	Lmaj promast 96.0 (no result: Insulin prom inh, ROMK mod)
COCCN1CN(S(=O)(=O)c2ccc(Cl)cc2)c2nc3ccccc3nc21	Lmaj promast 77.1 (no result: ROMK mod)
CCn1nc(C)cc1C(=O)Sc1ccc(Cl)cc1Cl	none (no result: Lmaj promast, Insulin prom inh, WT yeast gro inh)
Cc1ncc([N+](=O)[O-])n1Cc1cccc2ccccc12	Lmaj promast 57.2
CSc1ncccc1C(=O)Nc1nc2ccc(S(C)(=O)=O)cc2s1	none (no result: Insulin prom inh)
Cc1csc(SC(C)C(=O)Nc2ccc(Cl)cn2)n1 (stereo not given)	none (no result: ROMK mod)
O=C(OCCN1C(=O)c2cccc3c(N4CCOCC4)ccc(c23)C1=O)c1cc(Cl)cc(Cl)c1	Lmaj promast 71 (no result: ROMK mod)
O=C(/C=C/c1ccccc1)N1CCN(CCN2C(=O)c3cccc4cccc(c34)C2=O)CC1	Lmaj promast 100 (no result: ROMK mod)
C=C(C)C1CC=C(C)/C(=N/NC(=O)c2ccoc2C)C1 (stereo not given)	none (no result: Insulin prom up)
COc1ccccc1C(=O)N1CCN(C2CCN(Cc3ccccc3)CC2)CC1	Lmaj promast 91 (no result: Cl transport mod)
CC(OCC(O)CN(C)Cc1nc2ccccc2c(=O)[nH]1)c1ccc(Cl)cc1 (stereo not given)	none
CCS(=O)(=O)N1CCN(CC2CC3C=CC2C3)CC1 (stereo not given)	Lmaj promast 92.8
COc1ccc(OC)c(CNC(=O)Cc2c(C(=O)O)[nH]c3ccc(Cl)cc23)c1	Insulin prom inh 77.8
CCCCCC#CCC#CCC#CCC#CCCCC(=O)O	Lmaj promast 84 (no result: Insulin prom up, ROMK mod)
OCCNC1=NCCN1	none (no result: Insulin prom inh, Cl transport mod)
Cc1ccccc1OCC(O)CN1CCN(CCN2C(=O)c3cccc4cccc(c34)C2=O)CC1 (stereo not given)	Lmaj promast 100 (no result: Insulin prom inh, ROMK mod)
COc1ccccc1CNC(=O)COC(=O)/C=C/c1cccs1	Lmaj promast 51 (no result: ROMK mod)
COc1ccc(OC)c2sc(NC(=O)c3ccc(S(=O)(=O)N4CCOCC4)cc3)nc12	none (no result: Insulin prom inh, ROMK mod)
CC1(c2cc(C(F)(F)F)n3nc(C(=O)O)cc3n2)CC1	none
Cc1ccc(OCC(=O)N2CCN(c3nnc(-c4ccccc4)c4ccccc34)CC2)cc1	Lmaj promast 89
CN(C)CCNC(=O)c1cc2sc3ccccc3c2s1	Lmaj promast 84
O=C(COC(=O)c1cc(-c2cccc(Br)c2)nc2ccccc12)NCC1CCCO1 (stereo not given)	WT yeast gro inh 71 (no result: Insulin prom inh)
O=C(Nc1ccc2c(c1)OCO2)C1CCCN1C(=O)NCc1ccccc1 (stereo not given)	none (no result: Insulin prom inh, ROMK mod)
O=[N+]([O-])c1ccc(Cl)cc1N1CCCC1	none (no result: Insulin prom inh)
Cc1cccc(NC(=O)c2ccc(NCCO)c([N+](=O)[O-])c2)n1	none (no result: Lmaj promast, Insulin prom inh, WT yeast gro inh, ROMK mod)
CC(=O)NC(c1cccc([N+](=O)[O-])c1)c1c(OC(C)=O)ccc2ccccc12 (stereo not given)	Lmaj promast 71 (no result: Insulin prom up)
O=C(Nc1ccc(O)c2c(=O)cc(-c3cccc(Cl)c3)oc12)c1ccc(F)cc1	none (no result: Lmaj promast, Insulin prom inh, WT yeast gro inh, ROMK mod)
COc1ccc(N(CC(=O)Nc2cccc(OC)c2)S(=O)(=O)c2c(C)nn(C)c2C)cc1	Lmaj promast 57 (no result: Insulin prom inh, Cl transport mod)
COc1ccccc1CNC(=O)COC(=O)C1=COCCO1	none (no result: ROMK mod)
O=c1c(Cl)c(Cl)cnn1Cc1ccccc1Cl	Lmaj promast 76, Insulin prom up inconclusive
CCN(CC)CCCNc1oc(-c2cccc(Cl)c2)nc1C#N	Lmaj promast 101 (no result: ROMK mod)
CN(C1=NC(=O)CS1)c1ccc(O)cc1	none (no result: Lmaj promast, Insulin prom inh, WT yeast gro inh, ROMK mod)
CC(c1ccccc1)N1CCc2[nH]c(=S)[nH]c(=O)c2C1 (stereo not given)	Insulin prom inh 91
N#Cc1cc([N+](=O)[O-])cnc1Nc1ccccc1	none
Cc1cccc(NC(=O)Cn2c(=O)n(CCC(=O)NC3CCCC3)c(=O)c3ccccc32)c1	none (no result: ROMK mod)
COc1ccc(C(=O)N/N=C/c2cc(Br)ccc2O)cc1OC	none (no result: Lmaj promast, Insulin prom inh, WT yeast gro inh, ROMK mod)
CCCOc1ccc(N2C(=O)CC(N(Cc3ccco3)C(=O)CCC(=O)O)C2=O)cc1 (stereo not given)	none (no result: Lmaj promast, Insulin prom inh, WT yeast gro inh, ROMK mod)
CC(C)COCC(O)CCC(=O)NNC(=S)Nc1ccccc1 (stereo not given)	none
CCOc1ccc(-c2csc(NC(=O)c3ccc(S(=O)(=O)N4CCc5ccccc5C4)cc3)n2)cc1	none (no result: Insulin prom inh)
CCOC(=O)N1CCN(S(=O)(=O)c2cc(OCC(=O)NC3CCCCC3)c(C)cc2Cl)CC1	Lmaj promast 64.0 (no result: Insulin prom up)
CN1CCN(CCCNC(=O)c2ccc3c(c2)N(Cc2ccccc2)CCS3)CC1	Lmaj promast 80 (no result: Insulin prom inh, Cl transport mod, ROMK mod)
CCCn1c(SCC(=O)c2ccc3c(c2)OCCO3)nc2c1c(=O)n(C)c(=O)n2C	none (no result: ROMK mod)
Cc1ccc(C)c(Oc2coc3cc(OC(=O)c4cccs4)ccc3c2=O)c1	none (no result: WT yeast gro inh, Cl transport mod, Insulin prom up, ROMK mod)
CN(C)S(=O)(=O)c1ccc(Oc2ccccc2)cc1	Lmaj promast 98
Cc1ccc(C(C)C)c(OCC(O)CN2CCN(CCO)CC2)c1 (stereo not given)	none (no result: Insulin prom up, ROMK mod)
CC1=CC(=O)C=C(C)C1=NOC(=O)/C=C\c1ccccc1	Lmaj promast 53 (no result: Insulin prom up)
COc1ccc(N2CCN(C(=O)c3nc4nc(C)cc(C)n4n3)CC2)cc1	none (no result: Cl transport mod)
CC1CCN(c2ncnc3c2cnn3Cc2ccc(Cl)cc2)CC1	WT yeast gro inh 63 (no result: Insulin prom inh, Cl transport mod)

Source: PubChem BioAssay (several laboratories)
